About 2,000 (36%) of roughly 5,500 compounds were called active. Another 18% or so got no clear call; they are omitted. Cut-off read from the data, not from the text of the source: active = normalized growth mostly below about 0.91 (no sharp cut-off); inconclusive = no clear call, values can overlap the other calls; inactive = mostly above about 0.92. This is one part of the list.
Assay: chemical genetic growth profiling, strain panel (AID 1159580);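 note: tested at 20 µM; growth read once vehicle control cultures reached saturation at 30 °C; 1 = growth at the plate median or of vehicle wells; lower values mean less growth of the strain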
Details: growth OD

Measured: normalized growth

O=C(O)/C=C/C=C/c1ccccc1
inactive: S. cerevisiae deletion strains, locus YLR039C, strain RIC1, active compounds read low 0.832 | S. cerevisiae deletion strains, locus YLR058C, strain SHM2, active compounds read low 0.98 | S. cerevisiae deletion strains, locus YLR102C, strain apc9, active compounds read low 0.932 | S. cerevisiae deletion strains, locus YLR262C, strain YPT6, active compounds read low 0.886 | S. cerevisiae deletion strains, locus YLR268W, strain sec22, active compounds read low 0.887 | S. cerevisiae deletion strains, locus YLR330W, strain CHS5, active compounds read low 0.952 | S. cerevisiae deletion strains, locus YLR342W, strain FKS1 (second series), active compounds read low 0.882 | S. cerevisiae deletion strains, locus YLR371W, strain rom2, active compounds read low 0.913 | S. cerevisiae deletion strains, locus YLR418C, strain cdc73, active compounds read low 0.859 | S. cerevisiae deletion strains, locus YML016C, strain PPZ1, active compounds read low 0.994 | S. cerevisiae deletion strains, locus YML032C, strain rad52, active compounds read low 0.908 | S. cerevisiae deletion strains, locus YMR223W, strain ubp8, active compounds read low 0.934 | S. cerevisiae deletion strains, locus YMR307W, strain GAS1, active compounds read low 0.924 | S. cerevisiae deletion strains, locus YNL067W, strain RPL9B, active compounds read low 0.954 | S. cerevisiae deletion strains, locus YNL153C, strain GIM3, active compounds read low 0.952 | S. cerevisiae deletion strains, locus YNL233W, strain BNI4, active compounds read low 0.949 | S. cerevisiae deletion strains, locus YNL307C, strain MCK1, active compounds read low 0.93 | S. cerevisiae deletion strains, locus YNL322C, strain KRE1, active compounds read low 0.985 | S. cerevisiae deletion strains, locus YNR052C, strain pop2, active compounds read low 0.925 | S. cerevisiae deletion strains, locus YOL006C, strain TOP1, active compounds read low 1.11 | S. cerevisiae deletion strains, locus YOL012C, strain htz1 1.04 | S. cerevisiae deletion strains, locus YOR061W, strain CKA2, active compounds read low 0.973 | S. cerevisiae deletion strains, locus YOR069W, strain VPS5, active compounds read low 0.974 | S. cerevisiae deletion strains, locus YOR136W, strain idh2, active compounds read low 0.938 | S. cerevisiae deletion strains, locus YOR184W, strain ser1, active compounds read low 0.928 | S. cerevisiae deletion strains, locus YOR316C, strain cot1, active compounds read low 0.932 | S. cerevisiae deletion strains, locus YPL055C, strain LGE1, active compounds read low 0.965 | S. cerevisiae deletion strains, locus YPR167C, strain met16, active compounds read low 0.926 | S. cerevisiae deletion strains, strain wtn01, active compounds read low 0.926 | S. cerevisiae strains, strain wild type, active compounds read low 0.976
active: S. cerevisiae deletion strains, locus YJR066W, strain TOR1, active compounds read low 0.162 | S. cerevisiae deletion strains, locus YKL009W, strain mrt4, active compounds read low 0.784 | S. cerevisiae deletion strains, locus YKL068W, active compounds read low 0.854 | S. cerevisiae deletion strains, locus YKL085W, strain MDH1 (second series), active compounds read low 0.773 | S. cerevisiae deletion strains, locus YKL085W, strain MDH1, active compounds read low 0.773 | S. cerevisiae deletion strains, locus YKL160W, strain elf1, active compounds read low 0.831 | S. cerevisiae deletion strains, locus YKR001C, strain vps1, active compounds read low 0.792 | S. cerevisiae deletion strains, locus YKR026C, strain gcn3, active compounds read low 0.808 | S. cerevisiae deletion strains, locus YKR091W, strain srl3, active compounds read low 0.83 | S. cerevisiae deletion strains, locus YLL001W, strain dnm1, active compounds read low 0.782 | S. cerevisiae deletion strains, locus YLL026W, active compounds read low 0.831 | S. cerevisiae deletion strains, locus YLL041C, strain sdh2, active compounds read low 0.829 | S. cerevisiae deletion strains, locus YLR027C, strain aat2, active compounds read low 0.827 | S. cerevisiae deletion strains, locus YLR113W, strain HOG1, active compounds read low 0.26 | S. cerevisiae deletion strains, locus YLR221C, strain rsa3, active compounds read low 0.778 | S. cerevisiae deletion strains, locus YLR258W, strain gsy2, active compounds read low 0.817 | S. cerevisiae deletion strains, locus YLR262C, strain YPT6 (second series), active compounds read low 0.518 | S. cerevisiae deletion strains, locus YLR320W, strain mms22, active compounds read low 0.771 | S. cerevisiae deletion strains, locus YLR342W, strain FKS1, active compounds read low 0.812 | S. cerevisiae deletion strains, locus YLR357W, strain rsc2, active compounds read low 0.732 | S. cerevisiae deletion strains, locus YLR370C, strain arc18, active compounds read low 0.813 | S. cerevisiae deletion strains, locus YLR384C, strain iki3, active compounds read low 0.827 | S. cerevisiae deletion strains, locus YML120C, strain ndi1, active compounds read low 0.822 | S. cerevisiae deletion strains, locus YML124C, strain tub3, active compounds read low 0.917 | S. cerevisiae deletion strains, locus YMR058W, strain fet3, active compounds read low 0.793 | S. cerevisiae deletion strains, locus YMR078C, strain ctf18, active compounds read low 0.9 | S. cerevisiae deletion strains, locus YMR125W, strain sto1, active compounds read low 0.857 | S. cerevisiae deletion strains, locus YMR129W, active compounds read low 0.824 | S. cerevisiae deletion strains, locus YMR205C, strain PFK2, active compounds read low 0.826 | S. cerevisiae deletion strains, locus YMR231W, strain pep5, active compounds read low 0.835 | S. cerevisiae deletion strains, locus YNL071W, strain lat1, active compounds read low 0.775 | S. cerevisiae deletion strains, locus YNL183C, strain NPR1, active compounds read low 0.168 | S. cerevisiae deletion strains, locus YNL209W, strain ssb2, active compounds read low 0.863 | S. cerevisiae deletion strains, locus YNL248C, strain rpa49, active compounds read low 0.832 | S. cerevisiae deletion strains, locus YNL250W, strain rad50, active compounds read low 0.823 | S. cerevisiae deletion strains, locus YNL271C, strain bni1, active compounds read low 0.772 | S. cerevisiae deletion strains, locus YNL298W, strain CLA4, active compounds read low 0.692 | S. cerevisiae deletion strains, locus YNL322C, strain KRE1 (second series), active compounds read low 0.746 | S. cerevisiae deletion strains, locus YNR049C, strain mso1, active compounds read low 0.771 | S. cerevisiae deletion strains, locus YOL147C, strain pex11, active compounds read low 0.927 | S. cerevisiae deletion strains, locus YOR001W, strain rrp6, active compounds read low 0.794 | S. cerevisiae deletion strains, locus YOR070C, strain gyp1, active compounds read low 0.831 | S. cerevisiae deletion strains, locus YOR080W, strain dia2, active compounds read low 0.835 | S. cerevisiae deletion strains, locus YOR083W, strain WHI5, active compounds read low 0.808 | S. cerevisiae deletion strains, locus YOR106W, strain vam3, active compounds read low 0.793 | S. cerevisiae deletion strains, locus YOR144C, strain elg1, active compounds read low 0.926 | S. cerevisiae deletion strains, locus YOR231W, strain MKK1, active compounds read low 0.27 | S. cerevisiae deletion strains, locus YOR265W, strain rbl2, active compounds read low 0.836 | S. cerevisiae deletion strains, locus YOR270C, strain vph1, active compounds read low 0.687 | S. cerevisiae deletion strains, locus YOR290C, strain snf2, active compounds read low 0.737 | S. cerevisiae deletion strains, locus YPL051W, strain arl3, active compounds read low 0.83 | S. cerevisiae deletion strains, locus YPL078C, strain atp4, active compounds read low 0.771 | S. cerevisiae deletion strains, locus YPL106C, strain sse1, active compounds read low 0.821 | S. cerevisiae deletion strains, locus YPL240C, strain hsp82, active compounds read low 0.806 | S. cerevisiae deletion strains, locus YPL256C, strain CLN2, active compounds read low 0.226 | S. cerevisiae deletion strains, locus YPR119W, strain clb2, active compounds read low 0.922 | S. cerevisiae deletion strains, locus YPR141C, strain kar3, active compounds read low 0.877 | S. cerevisiae deletion strains, locus YPR163C, strain tif3, active compounds read low 0.908

Source: PubChem BioAssay AID1159580 (chemical genetic matrix, 2015)
